Source: the supplement of paper PMC6555819

Key:
Assay in all cases: PBM binding z-score (relative to random genomic background probes); higher = stronger binding; sequences stand for … in GC…GCGATTGACAGCGTAGAATGAAGG
[1] = test system: RARb homodimer (NR concentration 270 nM)
Outline: (§1)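 Antibodies against each partner of ligand-free nuclear receptor dimers (one per run) detected binding on custom Agilent 4×180K protein-binding microarrays after 1 h incubation. The double-stranded probes had 34-nt variable regions carrying direct-repeat seeds, single-nucleotide variants, half-site ablations and random human genomic background sequences. Binding z-scores, from regression-normalized fluorescence, use the random background probes as reference.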

[2] = test system: RARg:RXRa (NR concentration 270 nM, RXRa partner concentration 90 nM)
Outline: as §1

[3] = test system: RARg homodimer (NR concentration 270 nM)
Outline: as §1

[4] = test system: RXRa DBDmut IVT, anti-RXR (DBD mutation: RXRa K156A/R161A, NR concentration 90 nM)
Outline: as §1

[5] = test system: RXRa homodimer (NR concentration 180 nM)
Outline: as §1

[6] = test system: THRa:RXRa (NR concentration 90 nM, RXRa partner concentration 90 nM)
Outline: as §1

[7] = test system: THRa homodimer (NR concentration 90 nM)
Outline: as §1

[8] = test system: VDR:RXRa (NR concentration 270 nM, RXRa partner concentration 90 nM)
Outline: as §1

[9] = test system: VDR homodimer (NR concentration 270 nM)
Outline: as §1

Sequence | PBM binding z-score [1] | PBM binding z-score [2] | PBM binding z-score [3] | PBM binding z-score [4] | PBM binding z-score [5] | PBM binding z-score [6] | PBM binding z-score [7] | PBM binding z-score [8] | PBM binding z-score [9]
GCGACTGGGCCAAAGCAGGTTACCATAAGGTTGG | 0.333 | -0.0916 | -0.132 | -0.818 | -0.0243 | 1.82 | -0.598 | -0.513 | -0.503
GCGACTGGGGCATCAGCCGGTTACCATAACTTAA | 0.131 | 0.11 | 0.063 | -0.636 | -0.543 | -0.0849 | -0.579 | -0.669 | -0.974
CAAACTAGGTCAACGGAAGGTCAAAGTCCGCATG | 5.37 | 8.1 | 6.98 | 2.17 | 5.99 | 4.24 | 2.34 | 5.56 | 3.65
GGAACGAGGGCATGCGAGTTGATAGCATGGCGAT | 0.608 | 1.21 | 1.6 | 2.03 | 0.847 | 2.7 | -0.777 | 2.9 | 1.97
ATCTCTAGGTAAAGGTAGTTCAGTGAATGCAAAT | 0.964 | 0.44 | 0.605 | 0.345 | 0.164 | 1.21 | 0.679 | 1.12 | 1.12
TCGAGTGGGTTAGGGGCATTCAGAATGGCGTCGA | 1.21 | 0.178 | -0.204 | 0.231 | 0.603 | 1.23 | 0.84 | 1.04 | 1.54
CCACGGAGGACAACAGGAGGTCAGAGCTGCCAGA | 3.72 | 3.61 | 3.45 | 0.466 | 2.08 | 2.8 | 1.28 | 2.13 | 1.48
AGAATGAGGTTATACGTAGATCAGCGAAGAAAGT | 0.428 | 1.76 | 0.909 | 1.41 | 2.13 | 1.99 | 0.0645 | 0.978 | 0.803
TCTATTAGGTGAAGGGCAACCGACGAGTCCGTTT | 1.59 | 1.07 | 1.35 | 1.57 | 0.977 | 1.42 | 0.828 | 0.783 | 1.67
AGAACGAGGGCACGCTGAGTGGATAGCAGAGTAG | 0.942 | 1.87 | 2.16 | 1.48 | 1.47 | 1.66 | -0.0727 | 0.617 | 0.664
TCTAGCAGGCCAGGGGGTCACTCAAGAGGTACGG | 3.61 | 5.22 | 4.08 | 1.3 | 5.38 | 3.35 | 1.52 | 4.25 | 2.91
ATTCAAAGTTCAGGACGAGGTAACGTAAAGCACG | 3.31 | 4.56 | 4.73 | 2.99 | 3.08 | 3.82 | 2.01 | 3.14 | 2.3
TCTTGTAGATCAGCAGGTTTAGAAAGCTGGCCAA | -0.607 | -0.508 | -0.884 | 0.412 | -0.374 | -0.307 | -0.755 | 0.532 | -0.457
CCGACTGGGGCATAAGGTTACCATTAGCCAGCCC | 1.82 | 1.34 | 0.904 | -0.204 | 1.08 | 1.87 | 1.37 | -0.0219 | -0.611
TCTAGTTGCTCACGGAGGTCACACACGACGGGTA | 4.16 | 4.02 | 3.73 | 1.11 | 4.32 | 3.46 | 2.22 | 3.64 | 2.06
ACTAGCAGGCCAAGGGTCACGCAAGATTAGTCCG | 4.29 | 5.29 | 4.8 | 0.355 | 5.96 | 3.38 | 0.69 | 3.76 | 1.24
CCTACTGGACCAAAGGTCATTGATTCCAATGCTC | 4.9 | 5.27 | 4.97 | 1.85 | 6.4 | 3.46 | 1.67 | 5 | 3.18
CCAGACAGGTGAGAGGTAACTCAGTCTGGTACGC | 0.491 | 0.564 | 0.526 | -0.348 | 0.784 | 0.574 | -0.109 | -0.0647 | -0.514
TAGTCTAGGTCAGATCGGGCCAGTATACGCTATA | 2.21 | 2.72 | 3.51 | -0.14 | 1.39 | 4.26 | 0.664 | 0.995 | -0.0113
ATCGAAAGGTCCTGAGGTGAGTATACAGAAAGGC | 1.02 | 1.36 | 0.977 | -0.513 | 1 | 1.98 | 0.778 | 0.189 | -0.0485
CAAACTAGGTCCCCGGAAGGTCAAAGTCCGCATG | 4.26 | 4.15 | 3.32 | 0.0846 | 3.49 | 2.91 | 1.33 | 3.23 | 2.2
GCTCGGAGGACACGGTCAGAGCTTTGTCCGTAGA | 1.35 | 0.822 | 1.71 | 0.29 | -0.503 | 1.36 | 0.245 | -0.792 | -0.453
CCAGACAGGAGAAAGGTAACTCAGTCTGGTACGC | 0.0408 | 0.115 | -0.016 | -0.0562 | 0.502 | -0.00788 | -0.183 | 0.0971 | -0.102
TAGACTAGGTCAGATCGGGCCAGTATACGCTATA | 1.99 | 2.46 | 3.56 | -0.416 | 1.24 | 3.92 | -0.175 | 0.598 | -0.33
CGTCAAAGTTCAACTAAGGTAACGTAGAGCACGC | 4.06 | 6.15 | 6.74 | 4.65 | 5.34 | 5.11 | 1.86 | 4.59 | 3.92
TCTTGTAGATCAAAGGTTAATAAAGCCGAAGCCT | 1.25 | 1.51 | 0.841 | 1.09 | 2.55 | 1.32 | -0.223 | 1.55 | 0.243

Sequence | PBM binding z-score [1] | PBM binding z-score [2] | PBM binding z-score [3] | PBM binding z-score [4] | PBM binding z-score [5] | PBM binding z-score [6] | PBM binding z-score [7] | PBM binding z-score [8] | PBM binding z-score [9]
AGAACAAGGGCACGCTGAGTTGATAGCAGAGTAG | 1.11 | 1.6 | 1.99 | 1.22 | 0.942 | 1.28 | -0.108 | 1.36 | 1.07
TCTCGGAGGACACGAAGGCCAGAGCTTTCCAGAG | 1 | 0.605 | 1.84 | 0.482 | 0.00493 | 1.43 | 0.215 | -0.411 | -0.212
CCGAGTTGGTTATGGGGCATTCAGGCAACGGTGA | 0.393 | -0.17 | -0.319 | 1.14 | 0.0354 | 0.111 | 0.472 | 0.221 | 0.996
TCTAGTTGGTCAAAGGTCACAGACTCGAAATGCG | 5.18 | 7.34 | 6.39 | 1.36 | 8.58 | 4.16 | 1.98 | 5.45 | 2.22
CCTAGTTGCTCAAGGTCACACACGCTATAGGTAC | 4.14 | 4.56 | 4.78 | 2.19 | 4.8 | 4.05 | 4.51 | 4.26 | 4
TAGCCTAGGTCATTGAGCCAGTATAGTACGCATC | 2.68 | 3.9 | 4.06 | 1.72 | 2.9 | 2.79 | 0.737 | 2.1 | 1.03
CCTATTAGTTGACCATAAGGGCAGCCGAAGCTCG | 1.55 | 0.749 | 0.64 | 0.252 | 0.392 | 1.36 | 0.892 | 0.304 | 0.242
AATTACGGGTCAACGAGGTTATAGCACGCGTATA | 3.63 | 5.71 | 4.88 | 2.47 | 6.2 | 4.18 | 1.16 | 7.73 | 4.13
GATACAGGGTCAAGGCCAGAGGACGCGTATTGAT | 3.63 | 5.29 | 4.94 | 2.07 | 5.78 | 3.64 | 1.43 | 4.11 | 2.28
TTACCAAGGTGAAAGTCGTTGATCCCTCTGTAGA | 0.704 | 0.61 | 0.23 | 0.0451 | 1.2 | 2 | 0.568 | 0.25 | -0.192
GGAACGAGGGCAAGTTCATAGCAGAGTTTGATGG | 2.84 | 2.99 | 3.16 | 3.64 | 2.16 | 2.35 | 0.375 | 3.9 | 5.08
CGAACTAGGTCAAGGACAGTGCATCTCCGCACGC | 3.51 | 4.21 | 4.75 | 1.45 | 2.72 | 3.28 | 2.03 | 2.39 | 0.69
GCGACTGGGGCAAAGCAGGTTACTATAAGGTTGG | 0.948 | 0.427 | 0.689 | 0.143 | 0.276 | 2.81 | 0.101 | 0.0986 | -0.0549
TCATATCGGTAAATGCTAGGTGAAAGTCCGATCT | 0.513 | -0.0615 | 0.173 | 1.14 | 0.375 | 0.889 | 0.553 | 0.566 | 0.0162
CGTCAAAGTTCAACTAAGATAACGTAAAGCACGC | 3.75 | 5.82 | 6.58 | 4.65 | 5.25 | 2.98 | 0.329 | 4.2 | 3.75
TTACCAAGGTGAGCTGAGGCCGTTGATCCAACTC | 0.505 | -0.177 | -0.0104 | -0.748 | -0.163 | 3.6 | 0.533 | 0.537 | -0.339
TCTATTAGTTGAAGGGCAACAGACGAGTCCGTTT | 1.14 | 0.634 | 0.745 | 1.68 | 0.567 | 0.209 | 0.0682 | 1.01 | 1.55
AATACAGGGTCACTAGGCCTGAGTAGGTACGAAT | 3.04 | 4.82 | 4.35 | 2.53 | 5.28 | 3.13 | 0.975 | 3.84 | 1.81
TCATATAGGTAAATGCTAGGTGAAAGGCCGATCT | 0.766 | 0.683 | 0.329 | 1.57 | 0.896 | 1.53 | 0.386 | 0.727 | 0.46
ATCTCTAGATAACAAGTTCAGTGAAAGAGAGGAC | 1.37 | 0.77 | 0.933 | 0.583 | 0.621 | 0.754 | 0.108 | 1.45 | 2.72
CAAACTAGGTCAGAGAGGTCAAAGTCCGTGCGTA | 5.19 | 6.39 | 6.79 | 2.74 | 7.07 | 4.43 | 2.45 | 7.57 | 6.12
TCGAGTAGGTTACCAATGAGGCATTCAGCTTTCT | -0.0486 | 0.457 | 0.0733 | 0.229 | 0.47 | -0.137 | -0.781 | -0.192 | -1.08
TCATATAGGTAATTCAGGTGAAAGTCGGCATCTA | 0.654 | 0.323 | 0.241 | 1.73 | 0.923 | 2.52 | 1.8 | 1.11 | 0.399
GTACCAAAGTGAATAGGTCGTTGATGAGTAGGCG | 0.226 | 0.205 | 0.383 | -0.282 | 0.584 | -0.048 | -0.733 | 0.0078 | -0.0624
ACAGACAGGTGATGAACGTAACTCAGGCTATCAT | 0.0133 | 0.303 | 0.489 | 0.0589 | 0.363 | 0.000937 | -0.114 | -0.0512 | -0.513
TCTATTAGTTGAAGGACAACCGACGAGTCCGTTT | 0.756 | 0.368 | 0.728 | 2.05 | 0.435 | 0.552 | 0.684 | 1.23 | 1.62
